# Assay results from PubChem BioAssay AID588453 (National Center for Advancing Translational Sciences (NCATS), 2011).
# The campaign covered roughly 390,000 compounds. About 4,000 (1%) were called active. Not shown: some 4% with an inconclusive outcome. Calls follow the shape of the dose curve; as a rule, active = well fitted inhibition curve with a large enough effect; inconclusive = small, poorly fitted or top-dose-only effect; inactive = no such curve, though single readings can be large or run the other way. Only a selection was taken, and actives are over-represented in it overall.
# Target: Thioredoxin reductase 1, cytoplasmic (Rattus norvegicus) (UniProt O89049)
# Experiment: qHTS Assay for Inhibitors of Mammalian Selenoprotein Thioredoxin Reductase 1 (TrxR1): qHTS; also: nearly all actives have a fitted effect of over 65% in size
# Details: recombinant rTrxR1, NADPH fluorescence consumption, selenite substrate; series mostly up to 114 µM; activity change, negative = inhibition: at the top concentration
# Procedure, shortened: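 Rat TrxR1 (90 nM in the dispensed reagent) was pre-reduced with 400 uM NADPH for 5 min at room temperature, then incubated with compound for 15 min. After 400 uM selenite was added, NADPH fluorescence (Ex 340/Em 450 nm) was followed for 8 min.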
# % is scaled to controls: 0 for no effect and ±100 for the full control effect; potency is read from the fitted curve at half-maximal effect.
# Sequence of Thioredoxin reductase 1, cytoplasmic (Rattus norvegicus) (O89049 whole entry, looked up): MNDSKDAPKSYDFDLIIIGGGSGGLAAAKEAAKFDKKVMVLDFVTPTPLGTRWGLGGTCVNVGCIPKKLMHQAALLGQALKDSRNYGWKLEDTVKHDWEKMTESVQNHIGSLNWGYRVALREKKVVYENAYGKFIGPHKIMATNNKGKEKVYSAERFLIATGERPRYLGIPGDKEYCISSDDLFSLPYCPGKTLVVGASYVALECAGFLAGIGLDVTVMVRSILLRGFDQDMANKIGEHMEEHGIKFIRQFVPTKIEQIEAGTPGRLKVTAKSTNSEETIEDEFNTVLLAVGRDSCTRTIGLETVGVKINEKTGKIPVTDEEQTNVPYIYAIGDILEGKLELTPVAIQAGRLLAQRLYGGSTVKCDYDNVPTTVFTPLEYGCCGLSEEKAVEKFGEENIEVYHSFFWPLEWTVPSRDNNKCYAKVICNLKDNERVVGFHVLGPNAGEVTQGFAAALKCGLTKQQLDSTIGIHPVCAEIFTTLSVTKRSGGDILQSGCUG
Compound,"activity change, negative = inhibition",Potency
CCCCNc1ccc(-c2nc(-c3ccncc3)no2)cc1[N+](=O)[O-],-3.02% (inactive),–
Cc1cc2[nH]ncc2cc1NC(=S)NC(=O)c1ccccc1,–,7.08 µM (active)
Nc1nc(Sc2ncccc2[N+](=O)[O-])n[nH]1,15.9% (inactive),–
Cc1cc(C)c2oc(C(=O)Nc3c(C(=O)Nc4ccccc4)oc4ccccc34)cc(=O)c2c1,29% (inactive),–
Cc1ccc(/C=C/C(=O)Nc2ccc([N+](=O)[O-])c(NC(=O)/C=C/c3ccc(C)o3)c2)o1,–,25.1 µM (active)
Cc1cccc(NC(=O)Cn2cc(S(=O)(=O)Cc3ccccc3Cl)c3ccccc32)c1,15.8% (inactive),–
O=C(CSc1nnc(-c2ccco2)n1CC1CCCO1)c1ccccc1 (centres undefined),–,44.7 µM (active)
Cc1ccc(Cl)cc1NC(=O)CCC(=O)N1CC(C)Sc2ccccc21 (centres undefined),1.51% (inactive),–
C=CC(=O)Nc1ccc(Nc2ccnc(Nc3ccc(N4CCN(C)CC4)cc3)n2)cc1,–,12.6 µM (active)
CC(C)(C)OC(=O)N1CCC(c2c(C(=O)Nc3ccc4c(c3)OCO4)cnn2-c2ccccc2)CC1,8.02% [at 57.1 µM] (inactive),–
COc1ccc(-n2c(SC)nc(O)cc2=O)cc1,8.9% (inactive),–
CCOc1cccc2c1N[C@@H](c1ccc(C(=O)O)cc1)[C@H]1CC=C[C@@H]21,–,11.2 µM (active)
CCCSc1ncc(Cl)c(C(=O)Nc2c(C(=O)Nc3ccccc3)oc3ccccc23)n1,10% (inactive),–
CCOC(=O)N1CCc2c(sc3c2c(=O)n(-c2ccc(CC)cc2)c(=O)n3C)C1,-6.6% (inactive),–
CCOC(=O)c1c(C)oc2nc(C)nc(N(CC(C)C)CC(C)C)c12,-7.59% (inactive),–
COc1ccc(-c2cc(-c3nc(-c4cc(OC)c(OC)c(OC)c4)no3)[nH]n2)c(OC)c1,16.3% [at 57.1 µM] (inactive),–
Cc1c(Cl)cccc1NC(=O)C1CCCN(c2ncnc3onc(C)c23)C1 (centres undefined),8.7% (inactive),–
COc1ccc(CN(Cc2ccccc2)C(=O)c2ccc(O)cc2)cc1COc1ccc(NC(C)=O)cc1,-8.02% (inactive),–
CC1CCC2(CC1)N=C(c1ccccc1)C(=O)N2CC(=O)Nc1ccc(F)c(Cl)c1 (centres undefined),-10.4% (inactive),–
Cc1nn(C)c2c1c(C(F)(F)F)cc(=O)n2C(C)C(=O)NCc1ccc(Cl)cc1 (centres undefined),2.18% [at 57.1 µM] (inactive),–
COc1ccc(S(=O)(=O)c2c(Nc3cccc(Cl)c3)sc(C(=O)c3ccccc3)c2N)cc1,23.1% (inactive),–
Cc1ccccc1CNC(=O)Cn1c(C)c2cnn(-c3ccccc3)c(=O)c2c1C,23.6% (inactive),–
COc1ccccc1-n1c(-c2cc(-c3ccco3)[nH]n2)n[nH]c1=S,–,44.7 µM (active)
CCOc1ccc(N2C(=O)CC(N(CCc3ccc(OC)c(OC)c3)C(=S)Nc3ccccc3)C2=O)cc1 (centres undefined),-11.6% (inactive),–
CCOC(=O)c1scc(-c2ccccc2)c1S(=O)(=O)Nc1ccccc1F,8.78% [at 57.1 µM] (inactive),–

Compound,"activity change, negative = inhibition",Potency
COc1ccc(Cl)cc1C(=O)NNC(=S)NC(=O)/C=C/c1ccco1,7.92% (inactive),–
COc1ccc(OCCn2cc(C(=O)C3CCCCC3)c3ccccc32)cc1,25.8% (inactive),–
CC(=O)N(CN1C(=O)C2C3C=CC(C3)C2C1=O)c1cccc(Cl)c1 (centres undefined),9.83% [at 11.4 µM] (inactive),–
O=C(CN1CCN(S(=O)(=O)c2cc(Cl)ccc2Cl)CC1)c1ccc(O)c(O)c1,–,44.7 µM (active)
Fc1cccc(-n2ncc3c2ncn2nc(-c4ccccc4Cl)nc32)c1,34.7% (inactive),–
Cc1cccc(N2CCN(C(=O)CCn3c(=O)c4cccn4c4cccnc43)CC2C)c1 (centres undefined),7.19% (inactive),–
O=C(NC(=S)Nc1ccc(Br)cc1F)C1CCCCC1,11% [at 57.1 µM] (inactive),–
COc1ccc(CCC(=O)NCCc2csc(-c3ccc(Cl)cc3)n2)cc1,7.28% [at 57.1 µM] (inactive),–
CCC1CCCCN1S(=O)(=O)c1ccc(NC(=O)c2cc(=O)c3ccccc3o2)cc1 (centres undefined),16.9% (inactive),–
CN(C)c1cccc(C(=O)Nc2nc3ccc(S(=O)(=O)NC(C)(C)C)cc3s2)c1,13.9% [at 57.1 µM] (inactive),–
COc1ccc(CN2C(=O)CC(Cc3ccc(C)cc3)C2=O)cc1OC (centres undefined),-13.1% (inactive),–
CCOC(=O)c1cc2c(=O)n3ccccc3nc2n(CC2CCCO2)c1=NC(=O)c1ccc(C(C)(C)C)cc1 (centres undefined),6.69% (inactive),–
CCOc1ccc(NC(=O)c2ncoc2-c2ccco2)cc1,7.87% [at 57.1 µM] (inactive),–
NC(=O)C[C@@H]1NC(=O)CNC(=O)c2cc([N+](=O)[O-])cc(I)c2NCCC(C(N)=O)NC1=O (some centres undefined),-2.64% [at 57.1 µM] (inactive),–
O=C1O/C(=C\c2ccc(O)cc2)C(O)=C1c1ccc(O)cc1,0.176% (inactive),–
O=C(/C=C/c1ccco1)NC(=S)N1CCCCC1,–,28.2 µM (active)
COC(=O)C(CC(C)C)NS(=O)(=O)c1cc(Br)ccc1Br (centres undefined),4.6% (inactive),–
Cc1ccc(NC(=O)c2nc(S(=O)(=O)Cc3cccc(C)c3)ncc2Cl)cc1,–,1.78 µM (active)
CC(=O)NC(CC(=O)Nc1nc(-c2ccccc2)c(C(C)=O)s1)c1ccccc1 (centres undefined),24.1% (inactive),–
CS(=O)c1ccc(/C=C2\C=Cc3ccccc32)cc1 (centres undefined),-8.61% (inactive),–
COc1ccc(CNC(=O)CS(=O)Cc2nc(-c3cccc(C)c3)oc2C)cc1 (centres undefined),-11.3% (inactive),–
CCOC(=O)N1CCN(c2cc(C)c([N+](=O)[O-])cc2F)CC1,9.84% [at 57.1 µM] (inactive),–
COc1ccccc1/C=C/C1=NC(=C\N(C)C)/C(=O)O1,9.66% [at 57.1 µM] (inactive),–
Cc1cccc(C(CC(=O)NCC2(c3ccccc3)CCCC2)c2ccccc2)c1O (centres undefined),14.6% (inactive),–
COc1cc(NC(=O)c2noc3c2CSc2ccccc2-3)cc(OC)c1OC,–,14.1 µM (active)

Compound,"activity change, negative = inhibition",Potency
Cc1nn2c3cc(N4CCOCC4)ccc3nc2c2ccccc12,-2.61% (inactive),–
C=CC1(C)CC(=O)C2(O)C(C)(O1)C(OC(C)=O)C(O)C1C(C)(C)CCC(O)C12C (centres undefined),–,inactive
CCN(CC)S(=O)(=O)c1nnc(NC(=O)COc2ccccc2Cl)s1,3.5% (inactive),–
COc1ccc(C(F)(F)F)cc1NC(=O)c1sc2nc(-c3cccs3)ccc2c1N,20.9% (inactive),–
Cc1ccccc1C(CC(=O)c1cccs1)C(C#N)C#N (centres undefined),–,10 µM (active)
O=c1c(NCc2cccs2)nccn1-c1ccccc1,14.5% [at 57.1 µM] (inactive),–
COc1cccc(N2CCN(C3CC(=O)N(c4ccc(Cl)cc4)C3=O)CC2)c1 (centres undefined),-8.08% (inactive),–
O=c1[nH]c2ccccc2n2c(-c3ccccc3)nnc12,–,0.708 µM (active)
CN(C)c1nc(N)nc(CSc2ccccn2)n1,10.2% (inactive),–
CN(C)c1ccc(C=Nc2ccc(/C=C/c3ccnc4ccccc34)cc2)cc1,-22.1% (inactive),–
COc1ccc(Cl)cc1NC(=O)CSc1nc(-c2cccs2)cc(C(F)(F)F)n1,15.6% (inactive),–
C(=Nc1ccc(/C=C/c2ccnc3ccccc23)cc1)Nc1ccc(/C=C/c2ccnc3ccccc23)cc1,-1.09% (inactive),–
O=C(Cn1ncn2nc(-c3cccs3)cc2c1=O)NCc1cccc(Br)c1,17.3% (inactive),–
CCC(C)N(c1ccc(/C=C/c2ccnc3ccccc23)cc1)C(C)CC (centres undefined),-11.6% (inactive),–
CCc1ccc(N(CC)C(=O)CCn2cnc3onc(-c4ccc(F)cc4)c3c2=O)cc1,9.72% (inactive),–
COc1cccc(-c2n[nH]c3c2C(c2cccc(O)c2)N(C)C3=O)c1 (centres undefined),15.4% (inactive),–
O=C(N1CCOCC1)N1CCOCC1,32.6% (inactive),–
O=C(/C=C/c1ccco1)Nc1cccc(-c2nc3ccccc3[nH]2)c1,–,79.4 µM (active)
O=S(=O)(Nc1ccc2nc(-c3ccco3)[nH]c2c1)c1ccccc1,–,56.2 µM (active)
CC(CCc1ccccc1)NC(=O)c1cnc(Cl)c(Cl)c1 (centres undefined),32.7% (inactive),–
O=C(Cn1c(=O)n(-c2ccc(F)cc2)c(=O)c2sc3ccccc3c21)NC1CCCC1,12.1% (inactive),–
CCc1ccc(NC(=O)C2CCCN2S(=O)(=O)c2ccc3nc(-c4ccccc4)[nH]c3c2)cc1 (centres undefined),5.83% (inactive),–
COc1ccc(C(=O)COC(=O)CNC(=O)c2cccs2)cc1Br,8.81% (inactive),–
c1ccc(C2c3[nH]c4ccccc4c3CCN2Cc2cccn2-c2cccnc2)nc1 (centres undefined),–,50.1 µM (active)
CCN1CCN(C(c2cccnc2)c2cc(Cl)c3cccnc3c2O)CC1 (centres undefined),–,4.47 µM (active)

Compound,"activity change, negative = inhibition",Potency
CCOC(=O)c1cnc2sccn2c1=O,22.6% (inactive),–
NC(=O)CSc1oc(-c2cccs2)nc1S(=O)(=O)c1ccccc1,7.07% [at 57.1 µM] (inactive),–
Cn1c(SCC(=O)Nc2cccc(NC(=O)c3cccs3)c2)nnc1-c1ccncc1,11.5% [at 57.1 µM] (inactive),–
CC(C)CCN(C(=O)Nc1ccc(Cl)c(Cl)c1)C(C)c1cccs1 (centres undefined),28.6% [at 57.1 µM] (inactive),–
COc1cccc(C(=O)CC(=O)C(=O)Nc2ccc([N+](=O)[O-])cc2C)c1,-9.02% (inactive),–
CN(C(=O)CC1C(=O)NCCN1Cc1ccc2ccccc2c1)C1CCOCC1 (centres undefined),–,39.8 µM (active)
CCc1ccc(OCCCn2c(CCCNC(=O)C3CCCCC3)nc3ccccc32)cc1,7.76% (inactive),–
CCN(CC)/[N+]([O-])=N/OCOC(=O)Cc1c(C)n(C(=O)c2ccc(Cl)cc2)c2ccc(OC)cc12,13.3% [at 0.457 µM] (inactive),–
CN(CCC#N)c1ccc(C=O)cc1,6.49% (inactive),–
O=C(C1COc2ccccc2O1)N(Cc1cccnc1)c1nc2c(F)cc(F)cc2s1 (centres undefined),23.2% [at 57.1 µM] (inactive),–
CCc1ccccc1N1C(=O)C2C3CC(=O)C(c4ccccc43)C2C1=O (centres undefined),9.08% (inactive),–
Cc1nc2sc(C)c(C)n2c(=O)c1S(=O)(=O)NCCc1ccc(Cl)cc1,17.8% (inactive),–
Cc1ccc(NC(=O)CN2c3ccccc3S(=O)(=O)c3ccccc32)cc1F,–,inactive
N#C/C=C(/c1ccc(F)cc1)N1CCOCC1,12.6% (inactive),–
CN(C)/C=C1/Nc2ccccc2C1=O,–,35.5 µM (active)
COc1ccc(NC(=O)CSc2nc3ncccc3[nH]2)c(OC)c1,6.36% (inactive),–
Cc1ccccc1CN1CCN(CC(=O)NCc2ccccn2)C1=O,2.68% (inactive),–
CCOC(=O)c1c(-c2ccc(C)cc2C)csc1NC(=O)CSc1nnnn1C,-2.88% (inactive),–
COc1cc2nc(Cl)nc(NC3CC3)c2cc1OC,-0.97% (inactive),–
Cc1ccc(NS(=O)(=O)c2ccc3c(c2)CC(=O)N3)cc1Cl,9.35% (inactive),–
CN(Cc1ccccc1)c1ccc(/C=C/c2ccnc3ccccc23)cc1,0.744% (inactive),–
Cc1cccc(NC(=O)c2nc(S(=O)(=O)Cc3ccccc3)ncc2Cl)c1,–,5.62 µM (active)
O=C(Nc1ccccc1Cl)/C(Cl)=C(\Cl)S(=O)c1ccccc1 (centres undefined),–,0.398 µM (active)
Oc1ccc(CNc2ccccc2O)cc1,–,7.94 µM (active)
